Inconclusive results are not listed. Active and inactive are the calls of the source. The call rests on the fitted dose curve; in most records, active means well fitted cell-killing curve with a large enough effect; inconclusive means small, poorly fitted or top-dose-only effect, or effect the other way; inactive means no such curve, though single readings can be large or run the other way.
test system: C33A; assay: Confirmatory qHTS for gynecologic anti-cancer compounds from libraries of approved drugs and bioactive compounds; conditions: gynecologic cancer cell panel viability, ATPlite luminescence, 48 h; series mostly up to 57.6 µM; further: nearly all actives have a fitted effect of over 55% in size
Procedure, shortened: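 Cells (1,000/well) were plated, left 16 h at 37 C/5% CO2, then given compound at 11 concentrations (1:3) from 57.5 uM to 0.977 nM for 48 h. ATPlite luminescence after 15 min at room temperature gave IC50 values.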
Potency means the concentration at half of the fitted maximal effect.

Row | Structure (SMILES) | Potency
1 | CN(C)c1ccc(-c2nc3ncc(Cl)c(N4CCN(CC(=O)Nc5nccs5)CC4)c3[nH]2)cc1 | inactive
2 | CCN(CC)CCCC(C)Nc1c2ccc(Cl)cc2nc2ccc(OC)cc12 (stereo not drawn) | 24.3 µM (active)
3 | COc1cc2c(Nc3ccc(NC(=O)c4ccccc4)cc3)ncnc2cc1OCCCN1CCOCC1 | 27.3 µM (active)

From PubChem BioAssay AID1345085 (National Center for Advancing Translational Sciences (NCATS), 2018)
